# Source: PubChem
# A selection: hits, their analogues and other compounds. The true share with any hit is near 8.2%.
# ELG1 repair inh: inhibitors of ELG1-dependent DNA repair in HEK293T cells | HEK293T ELG1-luciferase reporter, luminescence, 16 h; DNA damage induced by 5-fluorouridine | Potency, µM (top dose mostly 46.1 µM), most hits filed as inhibitors | hit rate 2.3% among 330,000; note: nearly all actives have a fitted effect of over 55% in size
#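 Cells (2,000 per well) received 5-fluorouridine plus test compound or DMSO and were incubated 16 hr at 37 °C, 5% CO2. Luciferase activity was read by luminescence 30 min after ONE-Glo addition; signal suppression marked inhibition of damage-induced ELG1 function.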
# MCF10A rerep: induces DNA re-replication in MCF 10a normal breast cells. MCF 10A DNA re-replication, Hoechst nuclear intensity, 48 h. Potency, µM (titrated, usually from 46.1 µM), hits mostly activators. hit rate 2.9% among 350,000; note: nearly all actives have a fitted effect of over 50% in size
# KB-3-1 tox: KB-3-1 parental cell cytotoxicity | hit rate 1.4% among 400,000 | Potency, µM (series often up to 46.1 µM), hits mostly cytotoxic | KB-3-1 viability, CellTiter-Glo ATP luminescence, 72 h | AID 1347075; note: nearly all actives have a fitted effect of over 60% in size
#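 Cytotoxicity in the drug-sensitive parental line KB-3-1 was scored as loss of CellTiter-Glo luminescence following 72 h incubation with compound. Values come from curve fitting of normalized concentration-response data.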
# SW480 rerep: inducers of DNA re-replication in SW480 colon cancer cells; SW480 DNA re-replication, Hoechst DNA content imaging, 48 h; Potency, µM (top dose mostly 46.1 µM), hits mostly activators; hit rate 1.8% among 340,000; AID 624297; note: nearly all actives have a fitted effect of over 55% in size
#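 Compounds, transferred as 23 nL by pin tool, were incubated with cells for 48 hr; DNA content per nucleus was then quantified by Hoechst staining and fluorescence plate imaging.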
# KB-V1 cytotox: kills drug-selected multidrug resistant KB-V1 cells | KB-V1 MDR cells viability, CellTiter-Glo, 72 h | Potency, µM (highest dose often 46.1 µM), actives largely listed as cytotoxic | hit rate 3.4% among 400,000 | AID 1347076; note: nearly all actives have a fitted effect of over 60% in size
#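 In this primary screen, KB-V1 cells overexpressing P-gp are incubated with library compounds (lowest to highest concentration) for 72 h at 37 degrees C before a luminescent ATP viability read.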
# ELG1 FLuc counter: luciferase inhibition in cell-free luciferin readout for ELG1 hits; shares compounds with ELG1 repair inh; cell-free firefly luciferase luminescence counter-screen, ViewLux; Potency, µM (doses to about 46.1 µM), usual class: inhibitors; hit rate 3% among 350; AID 624247
# ELG1 Luc conf: human ELG1 repair inhibition, luciferase-tagged ELG1 confirmation. hit rate 68% among 670. HEK293T ELG1-luciferase levels, luminescence; cells co-treated with 5-fluorouridine. Potency, µM (top dose mostly 46.1 µM), most hits filed as inhibitors. AID 624248. shares compounds with ELG1 repair inh; note: nearly all actives have a fitted effect of over 55% in size
# ELG1-Luc MMS: MMS-stimulated human ELG1 repair inhibition, confirmed | AID 624249 | hit rate 53% among 670 | HEK293T luciferase-tagged ELG1 level, MMS stimulated | Potency, µM (titrated, usually from 46.1 µM), most hits filed as inhibitors | shares compounds with ELG1 repair inh; note: nearly all actives have a fitted effect of over 60% in size
# ELG1 5FU viab: confirmation of ELG1 repair inhibitors: viability with 5FU; shares compounds with ELG1 repair inh; cell viability with 5-FU, ELG1-dependent repair; Potency, µM (titrated, usually from 46.1 µM), most hits filed as cytotoxic; 670 tested, under 10 active; AID 624250;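 note: ELG1-luc HEK293T cells cotreated with 5-fluorouridine at 10 µM final; viability measured 16 h after compound addition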
# ELG1 MMS viab: confirmation of ELG1 repair inhibitors: viability with MMS; shares compounds with ELG1 repair inh; Cell viability with MMS, ELG1-dependent DNA repair; Potency, µM (series often up to 46.1 µM), actives largely listed as cytotoxic; hit rate 33% among 670; AID 624251;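 note: ELG1-luc HEK293T cells co-treated with 10 µM MMS; viability read 16 h after compound addition; nearly all actives have a fitted effect of over 60% in size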
# ELG1 unstim viab: affects unstimulated cell viability, ELG1 hit counter-screen. shares compounds with ELG1 repair inh. cell viability counter-screen, unstimulated, luminescence. Potency, µM (highest dose often 45.9 µM), hits mostly cytotoxic. hit rate 8% among 900. AID 624252;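 note: compound exposure lasted 16 hours before reading; nearly all actives have a fitted effect of over 55% in size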
# FLuc biochem: firefly luciferase inhibition counter-screen; shares compounds with ELG1 repair inh; purified firefly luciferase, luminescence counter-screen; Potency, µM (doses to about 57.5 µM), most hits filed as inhibitors; hit rate 10% among 350
# Hits are given with their value; n = inactive; u = inconclusive; x = no result given; ! = repeats disagree. Calls come from the whole dose curve; as a rule, active = well fitted curve in the direction sought with a large enough effect; inconclusive = small, poorly fitted or top-dose-only effect, or another doubt; inactive = no such curve, though single readings can be large; an effect the other way counts as inactive or inconclusive.
SMILES,ELG1 repair inh,MCF10A rerep,KB-3-1 tox,SW480 rerep,KB-V1 cytotox,ELG1 Luc conf,ELG1-Luc MMS,ELG1 5FU viab,ELG1 MMS viab,ELG1 unstim viab,others
O=C(CSc1nnc(COc2ccccc2)o1)NC1CC2CCC1C2 (centres undefined),n,n,n,n,n,x,x,x,x,x,
Cc1nn(C)c2c1c(-c1ccccc1)cc(=O)n2C(C)C(=O)NCCc1ccc(Cl)cc1 (centres undefined),x,x,n,x,n,x,x,x,x,x,
CCOC(=O)C[C@@H](C#N)NC(=O)[C@@H]1CCCN1C(=O)[C@@H](NC(=O)c1ccc(N)c(Cl)c1)C(C)(C)C,x,x,n,x,n,x,x,x,x,x,
CC(NC(=O)Cc1ccc(NC(=O)N2CCCCc3ccccc32)cc1)c1ccccc1 (centres undefined),x,x,n,x,n,x,x,x,x,x,
Nc1cc(=O)[nH]c(SCc2ccc(Cl)cc2Cl)n1,4.11µM,n,u,u,n,n,2.81µM,n,3.97µM,n,
Cc1sc(NC(=O)c2ccco2)c(C(c2cccnc2)N2CCN(c3ccc(F)cc3)CC2)c1C (centres undefined),n,n,u,u,n,x,x,x,x,n,ELG1 FLuc counter=n;FLuc biochem=n
COc1ccc(-c2coc3cc(O)cc(O)c3c2=O)cc1,u,u,n,n,n,x,x,x,x,n,
COc1ccc(OC)c(CNC(=O)c2nn(C)c3c2CS(=O)(=O)c2ccccc2-3)c1,3.26µM,n,n,n,n,11.2µM,n,n,n,u,
O=C(Nc1ccc(Cl)cc1)c1nc[nH]c1C(=O)NCCCCNC(=O)c1[nH]cnc1C(=O)Nc1ccc(Cl)cc1,2.9µM,n,u,n,21µM,2.5µM,11µM,n,25µM,u,
COc1cccc(CNCCCSc2nnnn2C)c1,x,x,n,x,n,x,x,x,x,x,
Cc1c(C(=O)NCCC#N)sc(=O)n1Cc1ccc(C(=O)N(C)C)cc1,x,x,n,x,n,x,x,x,x,x,
CCCc1nc(SCc2cc(=O)c3ccc(C)c(C)c3[nH]2)n[nH]1,x,x,n,x,n,x,x,x,x,x,
O=C(/C=C/c1ccc(S(=O)(=O)N2CCOCC2)cc1)N1CCN(c2ccc(F)cc2)CC1,2.31µM,n,n,n,n,n,7.06µM,n,u,u,ELG1 FLuc counter=n;FLuc biochem=n
COc1ccc(N2CCN(C(=O)c3ccc4c(=O)n(CCc5ccc(OC)c(OC)c5)c(=O)[nH]c4c3)CC2)cc1,1.8µM,n,n,n,u,16µM,13µM,n,u,u,
Nc1ccc(/C=C/c2ccc3cccnc3c2)cc1,x,x,u,x,u,x,x,x,x,n,ELG1 FLuc counter=n;FLuc biochem=0.37µM
CCOC(=O)N1CCN(C(=O)c2cnn3c(C(F)F)cc(-c4ccc(C)cc4)nc23)CC1,3.7µM,n,u,n,u,3.5µM,n,u,n,u,
O=C(CN1CCN(S(=O)(=O)c2ccc3ccccc3c2)CC1)Nc1ccc(N2CCOCC2)cc1,u,n,n,n,n,x,x,x,x,x,
COc1ccc(NC(=O)Cc2c(C)n(C(=O)c3ccc(Cl)cc3)c3ccc(OC)cc23)cc1,2.6µM,n,n,u,n,18µM,n,u,n,n,ELG1 FLuc counter=n;FLuc biochem=n
